# Data: PubChem BioAssay (EPA / NIEHS)
# Several values for one entry are separate records, joined by “and”; a condition that tells them apart may be missing. Identical values can stand only once. Records with an inconclusive call do not appear. A structure can be active in one record and inactive in another. Activity calls are given as the source filed them. Rule for the calls: active = hit-call score of the fitted dose curve at least 0.9, where 1 is the maximum; inconclusive = response in the unintended direction; inactive = score below 0.9.
# Assays:
# [1] = system: 5-hydroxytryptamine receptor 2C (pig); test: NVS_GPCR_p5HT2C: NovaScreen (NVS) G Protein-Coupled Receptor Assay for pig Serotonin, 5-Hydroxytryptamine Receptor 2C (5HT2C) (AID 2283288)
# Outline: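 Pig choroid plexus membranes; radioligand competitive binding, filter-based scintillation counting, read 1 h after dosing. Primary screen in duplicate at 25 uM; actives then run as concentration series; loss of signal versus DMSO baseline.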
# [2] = molecular target: rat Adrenergic, Alpha 1, Non-selective Receptor (Adra1), Adra1a (gene 29412) (UniProt P43140); test: NVS_GPCR_rAdra1_NonSelective: NovaScreen (NVS) G Protein-Coupled Receptor Assay for rat Adrenergic, Alpha 1, Non-selective Receptor (Adra1) (AID 2283289)
# Outline: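 Rat forebrain membranes; radioligand displacement read by filter-based scintillation counting 1 h after dosing. Primary screen in duplicate at 25 uM; hits (e.g. ≥30% inhibition) rerun as concentration–response to 50 uM max. Fitted versus DMSO.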
# [3] = molecular target: guinea pig Serotonin, 5-Hydroxytryptamine Receptor 4 (5HT4), HTR4 (gene 100135548) (UniProt O70528); test: NVS_GPCR_g5HT4: NovaScreen (NVS) G Protein-Coupled Receptor Assay for guinea pig Serotonin, 5-Hydroxytryptamine Receptor 4 (5HT4) (AID 2283294)
# Outline: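 Guinea pig striatal membranes; radioligand competitive displacement, filtration and scintillation counting after 1 h. Primary screen in duplicate at 25 uM; actives then tested in concentration series; loss of binding signal fitted relative to DMSO.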
# [4] = molecular target: rat Serotonin, 5-Hydroxytryptamine Receptor (5HT), Non-Selective Binding, Htr1a (gene 24473) (UniProt P19327); test: NVS_GPCR_r5HT_NonSelective: NovaScreen (NVS) G Protein-Coupled Receptor Assay for rat Serotonin, 5-Hydroxytryptamine Receptor (5HT), Non-Selective Binding (AID 2283295)
# Outline: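 Radioligand displacement on rat cortical membranes, 1 h incubation, filter-based scintillation counting. Primary duplicates at 25 uM, actives retested in concentration series; loss of signal fitted against DMSO as baseline.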
# [5] = molecular target: rat Adrenergic, Alpha 1A Receptor (Adra1A), Adra1a (gene 29412) (UniProt P43140); test: NVS_GPCR_rAdra1A: NovaScreen (NVS) G Protein-Coupled Receptor Assay for rat Adrenergic, Alpha 1A Receptor (Adra1A) (AID 2283296)
# Outline: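 Rat cortical membranes pretreated with chlorethyl clonidine; competitive radioligand displacement, 1 h. Filter-based scintillation counting. Primary screen in duplicate at 25 uM, actives followed in concentration series.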
# [6] = system: rat Adrenergic, Alpha 1B Receptor (Adra1B), gene 24173; test: NVS_GPCR_rAdra1B: NovaScreen (NVS) G Protein-Coupled Receptor Assay for rat Adrenergic, Alpha 1B Receptor (Adra1B) (AID 2283297)
# Outline: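 Rat liver membranes, radioligand displacement with filter-based scintillation detection, 1 h incubation. Primary screen in duplicate at 25 uM; actives retested in concentration series; activity relative to DMSO.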
# [7] = molecular target: rat Adrenergic Receptor, Alpha 2 (Adra2), Non-selective Binding, Adra2a (gene 25083) (UniProt P22909); test: NVS_GPCR_rAdra2_NonSelective: NovaScreen (NVS) G Protein-Coupled Receptor Assay for rat Adrenergic Receptor, Alpha 2 (Adra2), Non-selective Binding (AID 2283299)
# Outline: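 Rat cortical membranes, radioligand competitive displacement read by filter-based scintillation counting 1.25 hours after dosing. Primary screen in duplicate at 25 uM; actives followed up in concentration series.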
# Adra2b (gene 24174) = Adra2b (gene 24174) (UniProt P19328); test: NVS_GPCR_rmAdra2B: NovaScreen (NVS) G Protein-Coupled Receptor Assay for hybird cells Adrenergic, Alpha 2B Receptor (Adra2B) (AID 2283306)
# Outline: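 Radioligand filter-binding assay on membrane proteins from neuroglioma/blastoma hybrid cells (rodent), 1 h after dosing; scintillation counting, loss of signal vs DMSO. Primary screen in duplicate at 25 uM, actives then run in concentration series.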
# [8] = molecular target: rat Opioid Receptor, Non-selective Sodium (Na+) Binding, Oprm1 (gene 25601) (UniProt P33535); test: NVS_GPCR_rOpiate_NonSelectiveNa: NovaScreen (NVS) G Protein-Coupled Receptor Assay for rat Opioid Receptor, Non-selective Sodium (Na+) Binding (AID 2283311)
# Outline: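 Rat forebrain membranes, radioligand displacement with filter scintillation counting, 1.5 h incubation. Screened in duplicate at 25 µM; hits then run in concentration-response up to 50 µM; loss of binding fitted versus DMSO.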
# [9] = molecular target: mouse Cholecystokinin, CCK1 Receptor (CCKA), Cckar (gene 12425) (UniProt O08786); test: NVS_GPCR_mCCKAPeripheral: NovaScreen (NVS) G Protein-Coupled Receptor Assay for mouse Cholecystokinin, CCK1 Receptor (CCKA) (AID 2283285)
# Outline: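 Radioligand competitive displacement on mouse pancreatic membranes, 2 h incubation; filter-based scintillation counting, loss of signal versus DMSO. Single-concentration screen at 25 uM in duplicate, actives retested in concentration-response up to 50 uM.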
# [10] = molecular target: rat Serotonin, 5-Hydroxytryptamine Receptor 1 (5HT1), Non-Selective Binding, Htr1a (gene 24473) (UniProt P19327); test: NVS_GPCR_r5HT1_NonSelective: NovaScreen (NVS) G Protein-Coupled Receptor Assay for rat Serotonin, 5-Hydroxytryptamine Receptor 1 (5HT1), Non-Selective Binding (AID 2283286)
# Outline: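 Rat cortical membranes, radioligand displacement, 1 h incubation, read by filter scintillation. Primary screen in duplicate at 25 uM. Hits (e.g. ≥30% inhibition) went to concentration-response up to 50 uM, fitted as loss of binding versus DMSO.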
# [11] = molecular target: human Opioid Receptor Mu (Opiate Mu), OPRM1 (gene 4988) (UniProt P35372); test: NVS_GPCR_hOpiate_mu: NovaScreen (NVS) G Protein-Coupled Receptor Assay for human Opioid Receptor Mu (Opiate Mu) (AID 2283290);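 note: hits lower bound tracer signal versus DMSO meaning displacement of the ligand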
# Outline: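 Primary screen in duplicate at 25 uM, with actives followed in concentration series. CHO-derived receptor membranes, cell-free; bound radioligand read by scintillation counting after filtration at 2.5 h, decrease scored against DMSO.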
# [12] = molecular target: rat Gamma-Aminobutyric Acid Type B Receptor (GABBR), Gabbr1 (gene 81657) (UniProt Q9Z0U4); test: NVS_GPCR_rGABBR: NovaScreen (NVS) G Protein-Coupled Receptor Assay for rat Gamma-Aminobutyric Acid Type B Receptor (GABBR) (AID 2283301)
# Outline: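 Radioligand displacement on rat cortical membranes, 1 h, filter-based scintillation counting. Primary screen at 25 uM in duplicate; compounds passing threshold re-tested in concentration-response up to 50 uM; loss of binding fitted against DMSO.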
# [13] = molecular target: rat Histamine Receptor (H3), Hrh3 (gene 85268) (UniProt Q9QYN8); test: NVS_GPCR_rH3: NovaScreen (NVS) G Protein-Coupled Receptor Assay for rat Histamine Receptor (H3) (AID 2283303)
# Outline: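 Rat forebrain membranes incubated 1 h with compound; radioligand displacement measured by filter-based scintillation counting. Single-concentration duplicates at 25 µM, then concentration-response up to 50 µM, relative to DMSO.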
# [14] = molecular target: rat Neurokinin-1 Receptor (NK1), Tacr1 (gene 24807) (UniProt P14600); test: NVS_GPCR_rNK1: NovaScreen (NVS) G Protein-Coupled Receptor Assay for rat Neurokinin-1 Receptor (NK1) (AID 2283309)
# Outline: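 Rat submaxillary gland membranes; radioligand displacement read by filter-based scintillation counting after 1 h. Primary screen in duplicate at 25 uM; actives retested in concentration series; loss of binding fitted versus DMSO.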
# [15] = molecular target: rat Adrenergic Receptor, Beta (Adrb), Non-selective Binding, Adrb1 (gene 24925) (UniProt P18090); test: NVS_GPCR_rAdrb_NonSelective: NovaScreen (NVS) G Protein-Coupled Receptor Assay for rat Adrenergic Receptor, Beta (Adrb), Non-selective Binding (AID 2283298)
# Outline: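 Non-selective beta-adrenergic radioligand binding in rat cortical membranes, 1 h incubation, filter-based scintillation read-out. Primary screen 25 uM in duplicate; hits retested in concentration-response up to 50 uM, DMSO baseline.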
# [16] = molecular target: rat Neurokinin-3 Receptor (NK3), Tacr3 (gene 24808) (UniProt P16177); test: NVS_GPCR_rNK3: NovaScreen (NVS) G Protein-Coupled Receptor Assay for rat Neurokinin-3 Receptor (NK3) (AID 2283310)
# Outline: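 Rat cortical membranes; radioligand binding with filtration and scintillation counting, 2 h after dosing. Primary screen in duplicate at 25 uM, then concentration-response up to 50 uM; loss of binding signal relative to DMSO.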
# [17] = molecular target: guinea pig Bradykinin Receptor B2 (BK2), BDKRB2 (gene 100135486) (UniProt O70526); test: NVS_GPCR_gBK2: NovaScreen (NVS) G Protein-Coupled Receptor Assay for guinea pig Bradykinin Receptor B2 (BK2) (AID 2283292)
# Outline: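 Radioligand displacement on guinea pig ileum membranes for 1 h, read by filter-based scintillation counting; loss of signal relative to DMSO. Compounds were screened in duplicate at 25 uM, and those passing the threshold were retested in concentration-response up to 50 uM.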
# [18] = molecular target: mouse Cholecystokinin, CCK2 Receptor (CCKB), Cckbr (gene 12426) (UniProt P56481); test: NVS_GPCR_mCKKBCentral: NovaScreen (NVS) G Protein-Coupled Receptor Assay for mouse Cholecystokinin, CCK2 Receptor (CCKB) (AID 2283293)
# Outline: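 Radioligand displacement binding on mouse forebrain membranes, 2 h exposure, filter-based scintillation counting. Primary screen in duplicate at 25 uM; actives (e.g. ≥30% inhibition) retested in concentration-response up to 50 uM; loss of binding signal relative to DMSO.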
# human Opioid Receptor Mu (Opiate Mu), OPRM1 (gene 4988), sequence (P35372 whole entry, looked up): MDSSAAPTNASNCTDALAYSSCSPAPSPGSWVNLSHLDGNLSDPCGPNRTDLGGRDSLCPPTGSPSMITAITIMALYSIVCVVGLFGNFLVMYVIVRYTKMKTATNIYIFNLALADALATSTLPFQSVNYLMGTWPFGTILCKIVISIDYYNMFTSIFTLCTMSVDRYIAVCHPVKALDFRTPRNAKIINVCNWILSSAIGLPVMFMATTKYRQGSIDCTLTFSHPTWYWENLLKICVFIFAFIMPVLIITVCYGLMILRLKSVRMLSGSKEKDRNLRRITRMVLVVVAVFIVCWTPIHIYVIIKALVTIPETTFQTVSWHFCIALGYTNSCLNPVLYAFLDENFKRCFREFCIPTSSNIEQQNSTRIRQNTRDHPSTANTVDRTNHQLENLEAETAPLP
# rat Opioid Receptor, Non-selective Sodium (Na+) Binding, Oprm1 (gene 25601), sequence (P33535 whole entry, looked up): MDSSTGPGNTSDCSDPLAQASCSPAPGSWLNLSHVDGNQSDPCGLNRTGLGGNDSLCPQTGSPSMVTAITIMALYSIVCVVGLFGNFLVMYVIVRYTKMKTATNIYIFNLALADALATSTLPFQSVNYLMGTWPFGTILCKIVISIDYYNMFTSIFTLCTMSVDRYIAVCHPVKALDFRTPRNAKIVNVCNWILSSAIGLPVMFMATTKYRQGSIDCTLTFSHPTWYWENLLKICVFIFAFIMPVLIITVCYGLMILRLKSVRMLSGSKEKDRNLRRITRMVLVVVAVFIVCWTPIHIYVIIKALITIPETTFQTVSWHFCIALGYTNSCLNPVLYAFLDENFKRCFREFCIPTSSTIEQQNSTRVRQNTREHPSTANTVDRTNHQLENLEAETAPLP
# rat Neurokinin-3 Receptor (NK3), Tacr3 (gene 24808), sequence (P16177 whole entry, looked up): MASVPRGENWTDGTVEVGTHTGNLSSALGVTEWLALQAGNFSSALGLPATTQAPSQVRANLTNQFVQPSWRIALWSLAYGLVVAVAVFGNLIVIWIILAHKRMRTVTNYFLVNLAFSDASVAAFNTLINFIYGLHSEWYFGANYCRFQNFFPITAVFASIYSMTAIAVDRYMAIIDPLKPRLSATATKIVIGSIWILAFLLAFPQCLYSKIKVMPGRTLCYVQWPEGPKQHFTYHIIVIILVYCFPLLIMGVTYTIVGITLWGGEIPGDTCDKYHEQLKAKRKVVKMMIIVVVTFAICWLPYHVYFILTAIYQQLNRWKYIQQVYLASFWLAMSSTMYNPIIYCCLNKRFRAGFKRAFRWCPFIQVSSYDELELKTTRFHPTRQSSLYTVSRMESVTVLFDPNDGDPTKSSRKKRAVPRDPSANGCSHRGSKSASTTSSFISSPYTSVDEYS
# Adra2b (gene 24174), sequence (P19328 whole entry, looked up): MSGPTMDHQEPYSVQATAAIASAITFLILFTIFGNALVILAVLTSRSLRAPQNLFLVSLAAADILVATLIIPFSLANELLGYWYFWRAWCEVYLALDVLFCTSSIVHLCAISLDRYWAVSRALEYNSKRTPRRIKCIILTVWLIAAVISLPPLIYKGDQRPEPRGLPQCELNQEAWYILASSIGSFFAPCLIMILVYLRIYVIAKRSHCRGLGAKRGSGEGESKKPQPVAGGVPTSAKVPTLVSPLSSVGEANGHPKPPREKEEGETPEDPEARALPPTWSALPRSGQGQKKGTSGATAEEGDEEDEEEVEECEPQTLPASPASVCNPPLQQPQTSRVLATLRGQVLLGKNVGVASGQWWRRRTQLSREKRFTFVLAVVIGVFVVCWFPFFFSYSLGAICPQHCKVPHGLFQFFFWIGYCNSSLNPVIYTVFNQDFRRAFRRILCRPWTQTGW
# guinea pig Serotonin, 5-Hydroxytryptamine Receptor 4 (5HT4), HTR4 (gene 100135548), sequence (O70528 whole entry, looked up): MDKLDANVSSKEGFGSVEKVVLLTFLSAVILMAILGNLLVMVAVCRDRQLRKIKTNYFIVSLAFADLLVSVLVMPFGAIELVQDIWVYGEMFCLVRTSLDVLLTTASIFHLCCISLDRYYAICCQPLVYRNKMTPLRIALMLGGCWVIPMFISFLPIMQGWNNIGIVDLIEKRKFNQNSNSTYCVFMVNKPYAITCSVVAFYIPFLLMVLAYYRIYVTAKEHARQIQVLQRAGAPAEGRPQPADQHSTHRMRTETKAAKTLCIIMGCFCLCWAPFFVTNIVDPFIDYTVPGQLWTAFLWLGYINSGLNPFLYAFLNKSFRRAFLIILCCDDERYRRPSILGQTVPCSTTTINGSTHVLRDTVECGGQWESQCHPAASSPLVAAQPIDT
# rat Serotonin, 5-Hydroxytryptamine Receptor (5HT), Non-Selective Binding, Htr1a (gene 24473), sequence (P19327 whole entry, looked up): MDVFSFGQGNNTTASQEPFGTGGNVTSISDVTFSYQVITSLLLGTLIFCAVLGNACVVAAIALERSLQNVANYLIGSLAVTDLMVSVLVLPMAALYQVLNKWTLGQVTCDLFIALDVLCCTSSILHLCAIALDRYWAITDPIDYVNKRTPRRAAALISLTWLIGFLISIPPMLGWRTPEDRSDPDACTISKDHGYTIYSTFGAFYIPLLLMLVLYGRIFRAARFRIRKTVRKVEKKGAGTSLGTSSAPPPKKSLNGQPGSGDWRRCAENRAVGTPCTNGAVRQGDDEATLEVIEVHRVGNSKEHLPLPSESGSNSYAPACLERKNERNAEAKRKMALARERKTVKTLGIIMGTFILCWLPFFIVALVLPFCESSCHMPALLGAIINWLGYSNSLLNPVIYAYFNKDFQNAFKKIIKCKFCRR
# rat Adrenergic, Alpha 1A Receptor (Adra1A), Adra1a (gene 29412), sequence (P43140 whole entry, looked up): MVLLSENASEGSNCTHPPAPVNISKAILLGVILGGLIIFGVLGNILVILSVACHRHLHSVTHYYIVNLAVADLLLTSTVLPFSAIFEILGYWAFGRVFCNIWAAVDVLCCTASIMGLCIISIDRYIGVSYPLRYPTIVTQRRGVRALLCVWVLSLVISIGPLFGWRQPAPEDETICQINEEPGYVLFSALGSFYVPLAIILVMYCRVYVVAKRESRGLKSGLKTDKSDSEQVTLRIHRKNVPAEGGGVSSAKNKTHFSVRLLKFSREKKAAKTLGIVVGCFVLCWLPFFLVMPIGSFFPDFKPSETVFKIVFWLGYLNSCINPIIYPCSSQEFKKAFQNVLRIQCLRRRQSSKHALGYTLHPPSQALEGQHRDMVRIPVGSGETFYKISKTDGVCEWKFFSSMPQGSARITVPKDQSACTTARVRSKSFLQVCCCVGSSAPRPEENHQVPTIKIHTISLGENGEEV
# rat Neurokinin-1 Receptor (NK1), Tacr1 (gene 24807), sequence (P14600 whole entry, looked up): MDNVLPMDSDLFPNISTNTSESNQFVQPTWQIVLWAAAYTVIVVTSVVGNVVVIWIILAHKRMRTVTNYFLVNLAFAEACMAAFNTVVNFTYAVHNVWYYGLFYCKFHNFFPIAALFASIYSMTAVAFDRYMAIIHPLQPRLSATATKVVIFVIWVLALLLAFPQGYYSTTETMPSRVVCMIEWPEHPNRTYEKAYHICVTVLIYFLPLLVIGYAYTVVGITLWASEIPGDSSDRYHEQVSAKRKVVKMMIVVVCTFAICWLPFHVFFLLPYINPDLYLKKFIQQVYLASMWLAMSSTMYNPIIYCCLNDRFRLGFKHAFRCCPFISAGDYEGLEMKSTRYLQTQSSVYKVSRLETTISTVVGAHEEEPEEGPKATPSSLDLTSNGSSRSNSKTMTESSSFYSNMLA
# rat Adrenergic Receptor, Alpha 2 (Adra2), Non-selective Binding, Adra2a (gene 25083), sequence (P22909 whole entry, looked up): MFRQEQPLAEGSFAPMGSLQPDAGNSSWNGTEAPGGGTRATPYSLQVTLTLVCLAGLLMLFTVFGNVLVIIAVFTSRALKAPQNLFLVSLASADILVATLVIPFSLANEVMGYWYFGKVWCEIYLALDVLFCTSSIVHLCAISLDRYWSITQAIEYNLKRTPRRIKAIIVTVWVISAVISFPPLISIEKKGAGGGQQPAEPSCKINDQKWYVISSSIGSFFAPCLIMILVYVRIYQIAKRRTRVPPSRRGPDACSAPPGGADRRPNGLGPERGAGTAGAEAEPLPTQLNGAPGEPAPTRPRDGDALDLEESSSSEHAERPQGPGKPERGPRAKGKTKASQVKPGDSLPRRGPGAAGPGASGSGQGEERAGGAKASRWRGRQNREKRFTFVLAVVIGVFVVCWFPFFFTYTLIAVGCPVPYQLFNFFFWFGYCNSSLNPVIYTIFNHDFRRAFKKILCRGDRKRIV
# rat Adrenergic Receptor, Beta (Adrb), Non-selective Binding, Adrb1 (gene 24925), sequence (P18090 whole entry, looked up): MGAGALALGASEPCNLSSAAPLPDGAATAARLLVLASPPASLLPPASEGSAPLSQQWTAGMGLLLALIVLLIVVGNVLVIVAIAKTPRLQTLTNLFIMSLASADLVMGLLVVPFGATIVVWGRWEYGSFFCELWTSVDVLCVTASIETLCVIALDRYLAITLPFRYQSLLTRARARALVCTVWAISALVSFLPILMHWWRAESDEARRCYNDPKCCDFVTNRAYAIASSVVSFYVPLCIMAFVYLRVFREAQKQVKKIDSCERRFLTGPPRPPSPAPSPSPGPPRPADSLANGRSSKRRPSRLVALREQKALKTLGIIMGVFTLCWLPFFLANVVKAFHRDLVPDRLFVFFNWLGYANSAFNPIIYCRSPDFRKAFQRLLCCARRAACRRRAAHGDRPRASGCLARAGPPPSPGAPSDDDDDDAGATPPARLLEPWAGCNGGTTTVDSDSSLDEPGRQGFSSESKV
# rat Adrenergic, Alpha 1, Non-selective Receptor (Adra1), Adra1a (gene 29412), sequence (P43140 whole entry, looked up): as the sequence (P43140 whole entry, looked up) above
smiles,measurement,setting,value
CCc1nc(N)nc(N)c1-c1ccc(Cl)cc1,AC50,[1],7.09 µM (active)
same,AC50,[2],8.12 µM (active)
same,AC50,[3],4.48 µM (active)
same,AC50,[4],11.6 µM (active)
same,AC50,[5],2.37 µM (active)
same,AC50,[6],4.4 µM (active)
same,AC50,[7],6.56 µM (active)
same,AC50,Adra2b (gene 24174),5.45 µM (active)
same,outcome,[8],inactive
O=C(NS(=O)(=O)/C=C/c1cccs1)c1ccc(F)cc1Br,AC50,[9],22.6 µM (active)
Nc1nc(=S)c2[nH]cnc2[nH]1,outcome,[10],inactive
same,outcome,[11],inactive
Cc1ccc(C(C)(C)C)c(O)c1,outcome,[2],inactive
same,outcome,[5],inactive
NCCOCCOCCN,outcome,[12],inactive
Cc1ccc(-c2cc(C(F)(F)F)nn2-c2ccc(S(N)(=O)=O)cc2)cc1,outcome,Adra2b (gene 24174),inactive
same,outcome,[8],inactive
Cc1c(C)c2c(c(C)c1O)CCC(C)(COc1ccc(CC3SC(=O)NC3=O)cc1)O2 (stereo not drawn),outcome,[8],inactive
CN(C)CCCN(C)CCCN(C)C,outcome,[3],inactive
same,outcome,[6],inactive
same,AC50,[13],25 µM (active)
NC=O,outcome,[14],inactive
O=Cc1ccccc1C=O,outcome,[6],inactive
CC(=O)CC(c1ccccc1)c1c(O)c2ccccc2oc1=O (stereo not drawn),outcome,[3],inactive
CCCCCCCCCC[N+](C)(C)[O-],outcome,[15],inactive
same,outcome,[16],inactive
CCCCCCCCCCCCCCOS(=O)(=O)O,AC50,[11],8.03 µM (active)
same,AC50,[6],20.9 µM (active)
Oc1ccccc1O,outcome,[11],inactive
Cc1cn([C@H]2C=C[C@@H](CO)O2)c(=O)[nH]c1=O,outcome,[17],inactive
CC(=O)O[C@]1(C(C)=O)CC[C@H]2[C@@H]3C=C(Cl)C4=CC(=O)[C@@H]5C[C@@H]5[C@]4(C)[C@H]3CC[C@@]21C,AC50,[11],474 nM (active) and 612 nM (active)
same,outcome,[11],inactive
Cc1occc(=O)c1O,outcome,[11],inactive
CCCCc1nc2cccnc2n1Cc1ccc(-c2ccccc2-c2nnn[nH]2)cc1,AC50,[18],15.4 µM (active)
same,outcome,[4],inactive
same,outcome,[14],inactive
same,AC50,[16],5.16 µM (active)
CC(C)NCC(O)c1ccc(O)c(O)c1 (stereo not drawn),outcome,[6],inactive
O=C1OC(c2ccc(O)cc2)(c2ccc(O)cc2)c2ccccc21,AC50,[8],0.604 µM (active)
CC(C)COC(=O)CCCCC(=O)OCC(C)C,outcome,[3],inactive
CC(C)c1cccc(C(C)C)c1,outcome,[3],inactive
CCCCC(CC)COP(=O)(OCC(CC)CCCC)OCC(CC)CCCC (stereo not drawn),outcome,[11],inactive
C/C=C/c1ccc(OC)cc1,AC50,[15],0.28 µM (active)
Oc1ccc(O)cc1,AC50,[11],15.3 µM (active)
COc1ccc(OC(F)(F)F)cc1CN[C@H]1CCCN[C@H]1c1ccccc1,AC50,[11],7.3 µM (active)
same,AC50,[3],12.2 µM (active)
same,AC50,[4],12.1 µM (active)
same,AC50,[5],25 µM (active)
same,AC50,[6],14.8 µM (active)
same,AC50,[7],13.1 µM (active)
same,AC50,Adra2b (gene 24174),9.2 µM (active)
same,AC50,[16],12.5 µM (active)
same,outcome,[8],inactive
